Reference: PubChem BioAssay
Unmarked numbers belong to inactive results. Active and inactive are the calls of the source.

Assay: forskolin-driven CRE-LacZ activity in PC12 – cell-based, CRE-LacZ reporter, forskolin-stimulated, primary screen (AID 1146);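 further: PC12 cells with 6xCRE LacZ reporter stimulated by forskolin 10 µM; beta-galactosidase reporter signal reflecting CREB driven transcription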
Conditions: luminescence, 4.5 h, higher = more signal, called active from +8 up or from −8 down

| Structure (SMILES) | z-score |
| --- | --- |
| [N-]=[N+]=Nc1ccccc1C[C@@]1(C(=O)NCC(O)CO)N=C(c2ccc(OCCCO)cc2)O[C@@H]1c1ccccc1 (stereo not given in full) | -0.57 |
| C=C(CCCC)/C(=C/C[C@H](OC(=O)c1ccncc1)c1cccc(OCCO)c1)c1cnc2ccccc2c1 | 0.256 |
| COCCOC(=O)N1C(=O)[C@@]2(c3cc(C#Cc4ccc(OC)cc4)ccc31)[C@H](c1ccc(OCCO)cc1)N1[C@H](c3ccccc3)[C@H](c3ccccc3)OC(=O)[C@H]1[C@@H]2C(=O)NC[C@H](O)c1ccccc1 | 0.003 |
| CCOC(=O)C1=CC[C@@H](c2ccc(OC)cc2)N(S(=O)(=O)c2ccc(C)cc2)[C@H]1c1ccc(C)cc1 | -0.24 |
| COCCOC(=O)N1C(=O)[C@@]2(c3cc(C#CCCO)ccc31)[C@H](c1ccc(OCCO)cc1)N1[C@H](c3ccccc3)[C@H](c3ccccc3)OC(=O)[C@H]1[C@@H]2C(=O)N1CCCCCCC1 | 2.51 |
| COC(=O)[C@@]1(Cc2ccc(F)cc2)[C@H]2c3cc(C(=O)N4CCCC4)n(Cc4cc(F)cc5c4OCOC5)c3C[C@H]2CN1C(=O)c1ccccc1 | 0.755 |
| C=C(CCCC)/C(=C/C[C@H](OC(=O)c1ccncc1)c1ccc(OCCO)cc1)c1cnc2ccccc2c1 | -0.574 |
| C=CCOC(=O)[C@@H]1[C@H]2C(=O)O[C@H](c3ccccc3)[C@H](c3ccccc3)N2[C@H](c2ccc(OCCOC(=O)[C@H]3C[C@H]4C(=O)N5CCC[C@H]5C(=O)N4[C@H]3c3cccc(OCCO)c3)cc2)[C@@]12C(=O)Nc1ccc(I)cc12 | -0.206 |
| COc1ccc([Si](C)(C)[C@H]2[C@H](CC(=O)N3Cc4ccccc4C[C@H]3CO)O[C@@]3(C(=O)N(C)c4c(Br)cc(C)cc43)[C@@H]2C)cc1 | -1.29 |
| CCCC[C@H]1OB(O)C[C@H]2C1=C(COc1ccccc1)C[C@H]1C(=O)C=CC(=O)[C@H]12 | 2.07 |
| COCCOC(=O)N1C(=O)[C@@]2(c3cc(C#CCC(C(=O)OC)C(=O)OC)ccc31)[C@H](C(=O)Nc1nc3ccccc3s1)[C@H]1C(=O)O[C@H](c3ccccc3)[C@H](c3ccccc3)N1[C@@H]2c1ccc(O)cc1 | 0.316 |
| COC(=O)[C@@]1(Cc2ccc(OC)cc2)[C@H]2c3cc(C(=O)N4CCCC4)n(Cc4ccc(Cl)c(C(F)(F)F)c4)c3C[C@H]2CN1C(=O)c1ccccc1 | -0.218 |
| Cc1ccc(F)cc1S(=O)(=O)N[C@H]1CCN(Cc2ccc(OC(C)C)cc2)C1 | -0.592 |
| COCCOC(=O)N1C(=O)[C@@]2(c3cc(C#CCNC(N)=O)ccc31)[C@H](C(=O)Nc1nc3ccccc3s1)[C@H]1C(=O)O[C@H](c3ccccc3)[C@H](c3ccccc3)N1[C@@H]2c1ccccc1OCCO | -0.154 |
| CCCCC(O)C1C=CC2C(=O)N(c3ccccc3)C(=O)C2N1Nc1ccc([N+](=O)[O-])cc1 (stereo not given) | -0.176 |
| CCCN1C(=O)[C@@]2(c3ccc([N+](=O)[O-])cc3)CC(=O)N(CC34CC5CC(CC(C5)C3)C4)[C@@H]2c2ccc(CO)cc21 | 1 |
| O=C1C=C(c2ccccc2)C(=O)C2=C1CC([C@H]1Oc3ccccc3S(=O)(=O)N3CCC[C@@H]13)=CC2 | 20.1 (active) |
| O=C1[C@H]2C=C(I)[C@H](C[C@@H]2OCCCCCCO)[C@@]12CO2 | 1.77 |

| Structure (SMILES) | z-score |
| --- | --- |
| N#Cc1ccc(-c2cccc(=O)o2)cc1 | 0.648 |
| N#Cc1ccc(NN2C(C(O)C3CC=CCC3)C=CC3C(=O)N(c4ccccc4)C(=O)C32)cc1 (stereo not given) | 0.516 |
| COC(=O)C(CC#Cc1ccc2c(c1)[C@]1(C(=O)N2)[C@H](c2ccc(OCCO)cc2)N2[C@H](c3ccccc3)[C@H](c3ccccc3)OC(=O)[C@H]2[C@@H]1C(=O)N1CCCCCCC1)C(=O)OC | -0.159 |
| COCCOC(=O)N1C(=O)[C@@]2(c3ccccc31)[C@H](c1ccc(O)cc1)N1[C@H](c3ccccc3)[C@H](c3ccccc3)OC(=O)[C@H]1[C@@H]2C(=O)N1CCCCCCC1 | -0.0911 |
| COc1ccc(C(O)C2C=CC3C(=O)N(c4ccccc4)C(=O)C3N2Nc2ccc([N+](=O)[O-])cc2)c2ccccc12 (stereo not given) | -0.838 |
| O=C1c2ccccc2[C@@]2(Cc3ccccc3N(Cc3ccccc3)C2=O)[C@H](c2ccc(CO)cc2)N1Cc1ccccc1Cl | 0.164 |
| O=C1[C@@H]2[C@@H](CC(COc3ccccc3)=C([C@H](O)CCc3ccccc3)[C@@H]2CO)C(=O)N1Cc1ccccc1 | 0.831 |
| COCCOC(=O)N1C(=O)[C@@]2(c3cc(C#CCC(C(=O)OC)C(=O)OC)ccc31)[C@H](C(N)=O)[C@H]1C(=O)O[C@H](c3ccccc3)[C@H](c3ccccc3)N1[C@@H]2c1ccc(O)cc1 | -0.339 |
| CN(C)CCCNC(=O)[C@@]1(C)c2ccccc2C(=O)N(Cc2ccc(OC(F)(F)F)cc2)[C@H]1c1ccc(CO)cc1 | -0.175 |
| CCCC=C(CCC)[C@@H](NC(=O)OCC(C)C)c1ccc(C(=O)OC)cc1 | 0.291 |
| COc1ccc(CCNC(=O)[C@@H]2c3ccccc3C(=O)N(Cc3ccccc3OC)[C@H]2c2ccc(CO)cc2)cc1 | -1.12 |
| CCCC#C[Si](O[C@H](CC)c1cn(Cc2ccccc2)nn1)(C(C)C)C(C)C | 0.04 |
| [N-]=[N+]=NCc1ccccc1[C@@H]1OC(c2ccc(OCCCO)cc2)=N[C@]1(Cc1ccccc1N=[N+]=[N-])C(=O)O | -0.638 |
| CN(C)CCCNC(=O)[C@@H]1c2ccccc2C(=O)N(Cc2ccccc2C(F)(F)F)[C@H]1c1ccc(CO)cc1 | -0.951 |
| C=CCNC(=O)[C@H]1[C@@H]2C(=O)O[C@@H](c3ccccc3)[C@@H](c3ccccc3)N2[C@@H](c2ccc(OCCO)cc2)[C@]12C(=O)Nc1ccccc12 | 1.1 |
| O=C1O[C@@H](c2ccccc2)[C@@H](c2ccccc2)N2[C@@H](c3ccccc3OCCO)[C@]3(C(=O)Nc4ccc(C#CCCO)cc43)[C@@H](C(=O)NC[C@H](O)c3ccccc3)[C@H]12 | 0.717 |
| C[C@]1(C(=O)O)c2ccccc2C(=O)N(Cc2cc(F)cc(C(F)(F)F)c2)[C@H]1c1ccc(CO)cc1 | -0.172 |
